Hits are enriched below; roughly 2.4% of the tested compounds scored in any of these assays.
GCN5L2 inh: qHTS Assay for Inhibitors of GCN5L2; Potency, µM (top dose mostly 58.9 µM), for inactives: at the highest dose activity change, negative = inhibition, usual class: inhibitors; actives 0.21% (n = 390,000); AID 504327, 2011; GCN5L2 HAT assay, ThioGlo1 CoA-SH fluorescence; note: potency is the fitted concentration of half-maximal effect; % is set by controls: 0 for no effect and ±100 for the full control effect
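qHTS, 1536-well. 20nM enzyme, pH 7.5 HEPES/EDTA/Tween-20 buffer; 15 min compound preinc., RT. Start: 75uM H3(1-25), 70uM AcCoA, 50uM ThioGlo1. Read Ex340/Em540 at t=0 (autofluorescence flag) and t=20 min.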
POLB inh: qHTS Assay for Inhibitors of DNA Polymerase Beta; Potency, µM (top dose mostly 114 µM), for the others: at the highest dose activity change, negative = inhibition, most hits filed as inhibitors; actives 1.3% (n = 340,000); Pol beta primer extension/strand displacement, fluorescence kinetic; note: potency is the fitted concentration of half-maximal effect; % is set by controls: 0 for no effect and ±100 for the full control effect
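Pol beta (10 nM) was preincubated with compound for 15 min at room temperature. The reaction was then started with 50 nM substrate and read immediately and after a further 10 min at room temperature.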
GLS inh: qHTS for Inhibitors of Glutaminase (GLS) | Glutaminase kidney isoform, mitochondrial (Homo sapiens), O94925 | GLS enzymatic activity, qHTS titration | Potency, µM (series often up to 45.5 µM), for the others: at the top dose activity change, negative = inhibition, usual class: inhibitors | actives 0.21% (n = 410,000); note: potency is the fitted concentration of half-maximal effect; % is set by controls: 0 for no effect and ±100 for the full control effect
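hKGA; 45 mM KH2PO4 pH 8.2 + 0.02% Tween-20; cpd via pin tool; 1 mM Gln soln; GluOx/HRP/Amplex Red; RT 30 min; fluor. t0 & final.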
Pol iota inh: qHTS for Inhibitors of Polymerase Iota. actives 1% (n = 390,000). Potency, µM (highest dose often 115 µM), for inactives: at the highest dose activity, negative = inhibition, most hits filed as inhibitors. Pol iota fluorescent replication assay, 10 min; note: potency is the fitted concentration of half-maximal effect
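Pol iota at 10 nM preincubated 15 min with compounds at room temperature; reaction started with fluorescent substrate, 50 nM final. Fluorescence read kinetically at 0 and 10 min; buffer-only wells as negative control.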
Pol eta inh-1: qHTS for Inhibitors of Polymerase Eta. DNA polymerase eta (Homo sapiens), Q9Y253. recombinant Pol eta, fluorescent DNA replication assay. Potency, µM (highest dose often 114 µM), without a hit: at the top dose activity change, negative = inhibition, usual class: inhibitors. actives 1.2% (n = 390,000). AID 588591, 2011; note: potency is the fitted concentration of half-maximal effect; % is set by controls: 0 for no effect and ±100 for the full control effect
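Pol eta at 10 nM preincubated with compounds 15 min at room temperature; reaction started with fluorescent substrate (50 nM final) and read kinetically at 0 and 10 min.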
Pol kappa inh-1: qHTS for Inhibitors of Polymerase Kappa; DNA polymerase kappa (Homo sapiens), Q9UBT6; purified Pol kappa, fluorescent DNA synthesis assay, 10 min; Potency, µM (series often up to 107 µM), inactives show top-dose activity, negative = inhibition, usual class: inhibitors; actives 0.53% (n = 400,000); AID 588579, 2011; note: potency is the fitted concentration of half-maximal effect; % is set by controls: 0 for no effect and ±100 for the full control effect
Target sequence (Q9UBT6 whole entry, looked up): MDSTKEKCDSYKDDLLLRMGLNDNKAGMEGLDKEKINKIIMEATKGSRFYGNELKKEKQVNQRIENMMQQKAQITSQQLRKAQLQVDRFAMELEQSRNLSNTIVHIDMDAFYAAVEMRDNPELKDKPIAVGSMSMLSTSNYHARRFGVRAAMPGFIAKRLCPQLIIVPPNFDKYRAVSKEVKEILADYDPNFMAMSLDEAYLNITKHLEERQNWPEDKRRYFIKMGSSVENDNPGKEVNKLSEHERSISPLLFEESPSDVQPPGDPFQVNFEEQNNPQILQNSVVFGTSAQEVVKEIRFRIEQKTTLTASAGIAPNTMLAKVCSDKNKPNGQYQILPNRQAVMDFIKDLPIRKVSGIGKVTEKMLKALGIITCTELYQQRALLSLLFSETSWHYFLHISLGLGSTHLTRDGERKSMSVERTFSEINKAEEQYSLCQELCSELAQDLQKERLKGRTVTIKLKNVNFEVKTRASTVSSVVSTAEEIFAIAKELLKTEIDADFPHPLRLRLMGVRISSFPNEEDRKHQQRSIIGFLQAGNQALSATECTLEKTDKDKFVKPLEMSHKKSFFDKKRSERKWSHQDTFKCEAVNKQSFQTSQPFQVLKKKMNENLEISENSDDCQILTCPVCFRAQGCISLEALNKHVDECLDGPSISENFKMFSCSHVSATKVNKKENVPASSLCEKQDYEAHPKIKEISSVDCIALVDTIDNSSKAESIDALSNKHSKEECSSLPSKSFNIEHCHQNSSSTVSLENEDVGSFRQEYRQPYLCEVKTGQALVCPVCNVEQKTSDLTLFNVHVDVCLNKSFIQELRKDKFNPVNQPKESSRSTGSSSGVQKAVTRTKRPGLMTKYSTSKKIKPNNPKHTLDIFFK
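Here, compound and 10 nM enzyme are combined for 15 min at room temperature; adding 50 nM substrate (final) starts DNA synthesis, tracked by fluorescence at 0 and 10 min against buffer-only wells.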
GALK inh confirm: Confirmation Assay for Inhibitors of Human Galactokinase (GALK); shares compounds with Pol eta inh-1; purified GALK, Kinase-Glo ATP depletion luminescence; Potency, µM (doses to about 115 µM), for the others: at the highest dose activity, negative = inhibition, usual class: inhibitors; actives 70% (n = 150); AID 2015, 2009
Redox cycling: Confirmatory Assay for Inhibitors of Human Galactokinase (GALK): Phenol-HRP redox assay counterscreen | actives 40% (n = 150) | shares compounds with Pol eta inh-1 | Potency, µM (doses to about 115 µM), for the others: top-dose activity change, negative = H2O2 signal, hits mostly inhibitors | Phenol red-HRP H2O2 redox cycling, absorbance 600 nm
HEK293 tox: Secondary Assay for Inhibitors of Human Galactokinase (GALK): HEK-293 Cell Viability Assay. shares compounds with Pol eta inh-1. HEK-293 viability, ATP luminescence (CellTiter-Glo), 24/48 h. Potency, µM (series often up to 46.1 µM), for the others: at the top dose activity change, negative = cytotoxicity, usual class: inhibitors. actives 10% (n = 170); note: potency is the fitted concentration of half-maximal effect; % is set by controls: 0 for no effect and ±100 for the full control effect
Pol kappa inh-2: qHTS for Inhibitors of Polymerase Kappa: Confirmatory Assay for Cherry-picked Compounds; shares compounds with Pol eta inh-1; purified Pol-kappa, fluorescent strand-displacement substrate; Potency, µM, usual class: inhibitors; actives 76% (n = 920); AID 720501, 2013; note: potency is the fitted concentration of half-maximal effect
Pol eta inh-2: qHTS for Inhibitors of Polymerase Eta: Confirmatory Assay for Cherry-picked Compounds. actives 64% (n = 2,600). shares compounds with Pol eta inh-1. Pol eta primer extension, TAMRA/BHQ fluorescence, 10 min. AID 720502, 2013. Potency, µM, usual class: inhibitors; note: potency is the fitted concentration of half-maximal effect
Numbers without * were called inactive; ? = inconclusive; · = no result shown; [ ] = another dose, or the depositor's remark. Calls come from the whole dose curve; as a rule, active = well fitted curve in the direction sought with a large enough effect; inconclusive = small, poorly fitted or top-dose-only effect, or another doubt; inactive = no such curve, though single readings can be large; an effect the other way counts as inactive or inconclusive.

SMILES	GCN5L2 inh	POLB inh	GLS inh	Pol iota inh	Pol eta inh-1	Pol kappa inh-1	Pol eta inh-2	others
COc1ccc(CNc2ccccc2)cc1Br	-5%	24%	29%	-13%	-9%	-7%	·
CC(=O)c1c(C)[nH]c2ccc(OCC(O)CNCCc3ccccc3)cc12 (stereo not given)	·	·	·	11%	·	-14%	·
Cc1cc(C(=O)N/N=C/c2cc(Br)c(Br)o2)n[nH]1	-6%	45µM*	2%	14µM*	18µM*	79µM*	60*	Pol kappa inh-2=47*
O=c1[nH]c(Nc2ccccc2)cc2cc(Br)ccc12	·	·	8%	?	40µM*	?	?
O=c1ccc2cc3c4c(c2o1)CCCN4CCC3	?	0%	-10%	?	?	-33%	·
COc1cc(/C=C(\C#N)c2nc3ccc(C)cc3[nH]2)cc([N+](=O)[O-])c1O	17%	45µM*	?	?	22µM*	-42%	76*	Pol kappa inh-2=24*
COc1cc(/C=C2\C(=O)N(c3cccc(C(=O)O)c3)N=C2C)ccc1OCc1ccccc1	·	·	0%	·	32µM*	·	?
Cc1snc(S(=O)(=O)/C(C#N)=N/Nc2ccc(C(F)(F)F)cc2)c1C#N	-13%	0%	8%	0%	0%	1%	·	GALK inh confirm=38µM*;Redox cycling=3%;HEK293 tox=6%
Cc1ccc(S(=O)(=O)N2[C@@H](c3ccccc3)C(C(=O)O)=CC[C@H]2c2ccc(Cl)c(Cl)c2)cc1	?	·	32%	35%	?	-15%	·
Cc1ccc(C2C(/C=C3/SC(=S)NC3=O)=C(c3cccs3)Oc3ccccc32)cc1 (stereo not given)	-5%[0.501 µM]	32µM*	41%	?	71µM*	?	?	Pol kappa inh-2=?
O=C(O)c1ccccc1/C=N/Nc1ccc(S(=O)(=O)N2CCCC2)cc1[N+](=O)[O-]	-15%	-1%	18%	39%	-7%	-3%	·
Cn1cc(S(=O)(=O)N2CCCC2)cc1C(=O)O	-6%	·	-9%	?	22µM*	-24%	·	Pol kappa inh-2=?
CCOc1ccccc1OCC(=O)NCc1ccco1	-8%	28µM*	32%	20µM*	79µM*	?	?
Cc1ccc(CCNC(=O)c2c[nH]c3ccc(S(=O)(=O)Nc4ccc(C)cc4C)cc3c2=O)cc1	-23%	?	-3%	?	50µM*	-14%[60.1 µM]	?
O=C(COC(=O)c1ccccc1OCc1cccc(Br)c1)Nc1ccc(Br)cc1	·	·	·	-9%	·	-1%	·
O=C1c2ccccc2C(=O)c2c1cccc2N1CCCC1	-13%	0%	6%	?	-20%	-20%	·
Cc1ccc(C)c(NC(=S)N(Cc2ccco2)C(C)c2cccs2)c1 (stereo not given)	-5%	-6%	3%	8%	-23%	-2%	·
CCOC(=O)C1=C(C)N(c2ccccc2)C(=O)C1CC(=O)O (stereo not given)	-4%	3%	-9%	13%	-11%	-7%	·
C[C@@H]1C[C@@H]2OC(=O)[C@]3(C)[C@H]2[C@@H](OC3(C)O)[C@]2(C)C(=O)C=C[C@H]12 (stereo not given in full)	12%	?	1%	?	-7%	-6%	·
FC(F)(F)c1ccccc1-c1ccc2ncnc(N3CCOCC3)c2c1	-20%	·	·	·	·	-4%[60.1 µM]	·
O=C(Nc1nnc(S(=O)(=O)N2CCCc3ccccc32)s1)c1ccccc1	-5%	?	10%	23%	?	-9%	·
COc1ccc(NC(=O)c2oc3c(c2C)-c2nn(Cc4c(F)cccc4Cl)cc2CC3)c(OC)c1	-17%	-15%	-2%	-7%	-19%	1%	·
CCCN(CCC)CC(O)CN(c1ccccc1)S(=O)(=O)c1ccc(C)cc1 (stereo not given)	0%	-1%	22%	4%	2%	-9%	·
Cc1ccc2c(Cl)cc(Cl)c(OCC(=O)NC(=O)NCc3ccco3)c2n1	-2%	?	-10%	?	-22%	-9%	·
CC(=O)c1cccc(S(=O)(=O)NCCCN2CCOCC2)c1	-5%	·	-11%	45µM*	20µM*	?	76*
Cc1ccccc1-c1nc(CS(=O)(=O)CC(=O)NCC(C)c2ccccc2)c(C)o1 (stereo not given)	-13%	-3%	6%	-3%	-10%	-25%	·
